15 sequences from the OligoGym collection can be followed below.
Also: reference of the scale not given here.

The target of the first assay is ROCK2. Nature of the assay: pooled miR-30 sensor sort-seq; sequence = guide strand. As to conditions: shRNA.
Take TTTTGCTGTATCTTCATTGAAG: the sensor-assay potency score (higher = more potent) was -0.765.

The sequence TTTCTAACTGTCTTAATGCTGA had a sensor-assay potency score (higher = more potent) of -0.42.

TCTATTGTTAGATTCCAGCTGC gave a sensor-assay potency score (higher = more potent) of 0.544.

For TAGATGTCCATGTTTATCCAAG, the sensor-assay potency score (higher = more potent) is -1.07.

Sequence TAACTTGGCAGTCTCCAGCAGG registered a sensor-assay potency score (higher = more potent) of -1.05.

As to TAAAGCATTGGTTTCATCCAGT, the sensor-assay potency score (higher = more potent) came to 0.0253.

Take TTCTGCTTCGAGCTGATCCTGG: the sensor-assay potency score (higher = more potent) is -0.437.

Regarding TTTTCTGACATTTTTAGTGTGT, the sensor-assay potency score (higher = more potent) stood at 0.278.

In turn, TTTATCTGCTAGTCGTGCCTTT came in with a sensor-assay potency score (higher = more potent) of 0.209.

Regarding TTGAGAAATACTGTTCTGCTTC, the sensor-assay potency score (higher = more potent) came to 0.537.

Regarding TATTTTTATCTGCTAGTCGTGC, the sensor-assay potency score (higher = more potent) was -0.412.

Another assay concerns the target ROPN1. The assay is described as above. As to conditions: shRNA.
TCCATGTAGTTTAGCATCCTGC: the sensor-assay potency score (higher = more potent) was -1.26.

The sequence ATTCTGAAGTACAATCATCTCT showed a sensor-assay potency score (higher = more potent) of 0.029.

The sequence AACTGGAAGGTGCTGAACGGGA displayed a sensor-assay potency score (higher = more potent) of -0.696.

TCTGAAGTACAATCATCTCTGT had a sensor-assay potency score (higher = more potent) of 0.301.
